# Where “and” joins values, the source holds several entries; their conditions need not be identical. Equal values may be shown once. Values without a mark were called inactive. Inconclusive results are not listed. A call without a number means that no potency is given here. Calls of active or inactive are those of the source. Calls follow the shape of the dose curve; as a rule, active = well fitted curve in the direction sought with a large enough effect in the repeat runs; inconclusive = weak or mixed curves; inactive = no such curve, though single readings can be large; an effect the other way counts as inactive or inconclusive.
# Columns and labels:
# [1] = A CellTox Green Cytotoxicity Assay to monitor cytotoxicity in HEK293 cells - 40 hour (AID 1224871); also: nearly all actives have a fitted effect of over 45% in size; also: potency is read from the fitted curve at half-maximal effect
# Method in brief: (§1)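 Read-out: fluorescence of a cell-impermeant cyanine dye staining DNA of dead cells, proportional to cytotoxicity. HEK293, 600 cells/well with reagent, compound (23 nL DMSO) added after 5 h; reads at 0, 8, 16, 24, 32, 40 h.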
# [2] = qHTS RealTime-Glo MT Cell Viability Assay in HepG2 cells - 8 hour (AID 1224873); also: nearly all actives have a fitted effect of over 55% in size; also: potency is read from the fitted curve at half-maximal effect
# Method in brief: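 Real-time viability: cells seeded at 600 per well together with NanoLuc and cell-permeant prosubstrate, compounds added after 5 h incubation. Luminescence tracked at 0, 8, 16, 24, 32 and 40 h of exposure.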
# [3] = A CellTox Green Cytotoxicity Assay to monitor cytotoxicity in HEK293 cells - 24 hour (AID 1224875); also: nearly all actives have a fitted effect of over 45% in size; also: potency is read from the fitted curve at half-maximal effect
# Method in brief: as §1
# [4] = A CellTox Green Cytotoxicity Assay to monitor cytotoxicity in HepG2 cells - 16 hour (AID 1224876); also: nearly all actives have a fitted effect of over 45% in size; also: potency is read from the fitted curve at half-maximal effect
# Method in brief: (§2)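 HepG2, 600 cells/well premixed w/ CellTox Green; 5 h settle, 37 C/5% CO2; pintool cpd add (DMSO); 37 C, 40 h; fluorescence read at 0, 8, 16, 24, 32, 40 h.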
# [5] = qHTS RealTime-Glo MT Cell Viability Assay in HepG2 cells - 32 hour (AID 1224877); also: nearly all actives have a fitted effect of over 55% in size; also: potency is read from the fitted curve at half-maximal effect
# Method in brief: (§3)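 Viability was tracked continuously by NanoLuc luminescence from prosubstrate reduced by living HepG2 cells, at successive time points over 40 h of compound exposure. Cells with reagent were preincubated 5 h at 37 °C before compound addition.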
# [6] = A CellTox Green Cytotoxicity Assay to monitor cytotoxicity in HepG2 cells - 24 hour (AID 1224878); also: nearly all actives have a fitted effect of over 45% in size; also: potency is read from the fitted curve at half-maximal effect
# Method in brief: as §2
# [7] = A CellTox Green Cytotoxicity Assay to monitor cytotoxicity in HepG2 cells - 40 hour (AID 1224879); also: nearly all actives have a fitted effect of over 40% in size; also: potency is read from the fitted curve at half-maximal effect
# Method in brief: as §2
# [8] = qHTS RealTime-Glo MT Cell Viability Assay in HEK293 cells - 0 hour (AID 1224880)
# Method in brief: (§4)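 Luminescence readout at each listed time point; HEK293, 600 cells/well, RealTime-Glo MT reagent added with cells; compounds pinned (23 nL in DMSO) after 5 h at 37 C; continuous culture at 37 C.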
# [9] = A CellTox Green Cytotoxicity Assay to monitor cytotoxicity in HEK293 cells - 32 hour (AID 1224881); also: nearly all actives have a fitted effect of over 40% in size; also: potency is read from the fitted curve at half-maximal effect
# Method in brief: as §1
# [10] = A CellTox Green Cytotoxicity Assay to monitor cytotoxicity in HepG2 cells - 0 hour (AID 1224882); also: nearly all actives have a fitted effect of over 35% in size
# Method in brief: as §2
# [11] = A CellTox Green Cytotoxicity Assay to monitor cytotoxicity in HEK293 cells - 8 hour (AID 1224884); also: nearly all actives have a fitted effect of over 35% in size; also: potency is read from the fitted curve at half-maximal effect
# Method in brief: as §1
# [12] = qHTS RealTime-Glo MT Cell Viability Assay in HepG2 cells - 16 hour (AID 1224885); also: nearly all actives have a fitted effect of over 50% in size; also: potency is read from the fitted curve at half-maximal effect
# Method in brief: as §3
# [13] = A CellTox Green Cytotoxicity Assay to monitor cytotoxicity in HEK293 cells - 16 hour (AID 1224888); also: nearly all actives have a fitted effect of over 35% in size; also: potency is read from the fitted curve at half-maximal effect
# Method in brief: as §1
# [14] = qHTS RealTime-Glo MT Cell Viability Assay in HepG2 cells - 0 hour (AID 1224889); also: nearly all actives have a fitted effect of over 50% in size
# Method in brief: as §3
# [15] = A CellTox Green Cytotoxicity Assay to monitor cytotoxicity in HepG2 cells - 8 hour (AID 1224890); also: nearly all actives have a fitted effect of over 45% in size; also: potency is read from the fitted curve at half-maximal effect
# Method in brief: as §2
# [16] = qHTS RealTime-Glo MT Cell Viability Assay in HEK293 cells - 40 hour (AID 1224874); settings: RealTime-Glo luminescence; max response: stronger effect = lower value; also: nearly all actives have a fitted effect of over 50% in size; also: potency is read from the fitted curve at half-maximal effect
# Method in brief: as §4
# [17] = A CellTox Green Cytotoxicity Assay to monitor cytotoxicity in HepG2 cells - 32 hour (AID 1224883); also: nearly all actives have a fitted effect of over 50% in size; also: potency is read from the fitted curve at half-maximal effect
# Method in brief: as §2
# [18] = qHTS RealTime-Glo MT Cell Viability Assay in HEK293 cells - 8 hour (AID 1224887); also: nearly all actives have a fitted effect of over 50% in size; also: potency is read from the fitted curve at half-maximal effect
# Method in brief: as §4
# [19] = qHTS RealTime-Glo MT Cell Viability Assay in HEK293 cells - 16 hour (AID 1224872); also: nearly all actives have a fitted effect of over 50% in size; also: potency is read from the fitted curve at half-maximal effect
# Method in brief: (§5)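 Viability tracked continuously by luminescence as live cells reduce a prosubstrate for NanoLuc; HEK293 cells preincubated 5 h, compound-treated at 37 C, and read at 0, 8, 16, 24, 32 and 40 h.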
# [20] = qHTS RealTime-Glo MT Cell Viability Assay in HEK293 cells - 24 hour (AID 1224886); also: nearly all actives have a fitted effect of over 50% in size; also: potency is read from the fitted curve at half-maximal effect
# Method in brief: as §5
structure (smiles),measurement,setting,value
Cn1cc(C(=O)[C@@H]2CCc3nc[nH]c3C2)c2ccccc21,Potency,[1],inactive
same,Potency,[2],inactive
same,Potency,[3],inactive
same,Potency,[4],inactive
same,Potency,[5],inactive
same,Potency,[6],inactive
same,Potency,[7],inactive
same,Potency,[8],inactive
same,Potency,[9],inactive
same,Potency,[10],inactive
same,Potency,[11],inactive
same,Potency,[12],inactive
same,Potency,[13],inactive
same,Potency,[14],inactive
same,Potency,[15],inactive
CCCCCCCCOc1ccccc1C(=O)Nc1ccc(C(=O)OCC[N+](C)(CC)CC)cc1,Potency,[1],26.8 µM (active)
same,Potency,[16],21.3 µM (active)
same,Potency,[3],23.9 µM (active)
same,Potency,[4],23.9 µM (active)
same,Potency,[6],26.8 µM (active)
same,Potency,[7],23.9 µM (active)
same,Potency,[9],23.9 µM (active)
same,Potency,[17],23.9 µM (active)
same,Potency,[11],23.9 µM (active)
same,Potency,[18],inactive
same,Potency,[13],23.9 µM (active)
same,Potency,[14],inactive
same,Potency,[15],26.8 µM (active)
CC(C)(C)C1CCC(CC2=C(O)c3ccccc3C(=O)C2=O)CC1 (stereo not given),Potency,[1],16.9 µM (active)
same,Potency,[2],inactive
same,max response,[16],-30%
same,Potency,[5],inactive
same,Potency,[8],inactive
same,Potency,[9],21.3 µM (active)
same,Potency,[10],inactive
same,Potency,[11],inactive
same,Potency,[12],inactive
same,Potency,[13],inactive
same,Potency,[14],inactive
same,Potency,[15],inactive
Cc1ccc(O)c(C(C)(C)C)c1,Potency,[19],inactive
same,Potency,[2],inactive
same,max response,[16],-17.7% and -1.19%
same,Potency,[3],48.9 µM (active)
same,Potency,[4],38.8 µM (active) and 34.7 µM (active)
same,Potency,[5],inactive
same,Potency,[6],43.6 µM (active) and 34.7 µM (active)
same,Potency,[7],43.6 µM (active) and 34.7 µM (active)
same,Potency,[8],inactive
same,Potency,[9],43.6 µM (active)
same,Potency,[10],inactive
same,Potency,[17],43.6 µM (active) and 34.7 µM (active)
same,Potency,[11],inactive
same,Potency,[12],inactive
same,Potency,[18],inactive
same,Potency,[13],inactive
same,Potency,[14],inactive
same,Potency,[15],48.9 µM (active) and 38.9 µM (active)
C=C(C)C(=O)OCC(O)COc1ccc(C(C)(C)c2ccc(OCC(O)COC(=O)C(=C)C)cc2)cc1 (stereo not given),Potency,[19],9.77 µM (active)
same,Potency,[2],19.5 µM (active)
same,Potency,[16],13.8 µM (active)
same,Potency,[3],inactive
same,Potency,[4],inactive
same,Potency,[5],21.9 µM (active)
same,Potency,[6],inactive
same,Potency,[7],43.6 µM (active)
same,Potency,[8],inactive
same,Potency,[9],inactive
same,Potency,[10],inactive
same,Potency,[12],19.5 µM (active)
same,Potency,[20],11 µM (active)
same,Potency,[18],11 µM (active)
same,Potency,[13],inactive
same,Potency,[14],inactive
same,Potency,[15],inactive
CC(C)(C)C(=O)OCOC(=O)[C@@H]1N2C(=O)[C@@H](NC(=O)[C@H](N)c3ccccc3)[C@H]2SC1(C)C,Potency,[19],inactive
same,Potency,[2],inactive
same,max response,[16],5.37%
same,Potency,[3],inactive
same,Potency,[4],inactive
same,Potency,[5],inactive
same,Potency,[6],inactive
same,Potency,[7],inactive
same,Potency,[8],inactive
same,Potency,[9],inactive
same,Potency,[10],inactive
same,Potency,[17],inactive
same,Potency,[11],inactive
same,Potency,[12],inactive
same,Potency,[20],inactive
same,Potency,[18],inactive
same,Potency,[13],inactive
same,Potency,[14],inactive
same,Potency,[15],inactive
CC1=C(C(=O)OC(C)C)C(c2cccc([N+](=O)[O-])c2)C(C(=O)OC2CN(C(c3ccccc3)c3ccccc3)C2)=C(N)N1 (stereo not given),Potency,[1],inactive
same,Potency,[3],inactive
same,Potency,[5],21.3 µM (active)
same,Potency,[6],23.9 µM (active)
same,Potency,[7],23.9 µM (active)
same,Potency,[9],inactive
same,Potency,[10],inactive
same,Potency,[17],23.9 µM (active)
same,Potency,[11],inactive
same,Potency,[12],21.3 µM (active)
same,Potency,[13],inactive
same,Potency,[14],inactive
N/C(=N\N=C\c1ccc(Cl)cc1)N/N=C/c1ccc(Cl)cc1,Potency,[1],23.9 µM (active)
same,Potency,[3],23.9 µM (active)
same,Potency,[4],21.3 µM (active)
same,Potency,[6],21.3 µM (active)
same,Potency,[7],23.9 µM (active)
same,Potency,[9],23.9 µM (active)
same,Potency,[10],inactive
same,Potency,[17],23.9 µM (active)
same,Potency,[11],23.9 µM (active)
same,Potency,[13],23.9 µM (active)
same,Potency,[15],21.3 µM (active)
CCc1oc2ccccc2c1C(=O)c1cc(Br)c(O)c(Br)c1,Potency,[1],inactive
same,Potency,[2],inactive
same,Potency,[3],inactive
same,Potency,[4],inactive
same,Potency,[6],inactive
same,Potency,[7],inactive
same,Potency,[8],inactive
same,Potency,[9],inactive
same,Potency,[10],inactive
same,Potency,[17],inactive
same,Potency,[12],inactive
same,Potency,[18],inactive
same,Potency,[13],inactive
same,Potency,[14],inactive
same,Potency,[15],inactive
CCC(Cl)C(Cl)C(Cl)CC(Cl)C(Cl)C(C)Cl (stereo not given),Potency,[1],inactive
same,Potency,[2],inactive
same,Potency,[3],inactive
same,Potency,[4],inactive
same,Potency,[6],inactive
same,Potency,[7],inactive
same,Potency,[8],inactive
same,Potency,[9],inactive
same,Potency,[10],inactive
same,Potency,[17],inactive
same,Potency,[11],inactive
same,Potency,[12],inactive
same,Potency,[20],inactive
same,Potency,[13],inactive
same,Potency,[14],inactive
same,Potency,[15],inactive
O=C1c2c(O)ccc(Nc3ccc(CCO)cc3)c2C(=O)c2c([N+](=O)[O-])ccc(O)c21,Potency,[1],inactive
same,max response,[16],-18.6%
same,Potency,[3],inactive
same,Potency,[4],inactive
same,Potency,[5],inactive
same,Potency,[6],inactive
same,Potency,[7],inactive
same,Potency,[8],inactive
same,Potency,[9],inactive
same,Potency,[10],inactive
same,Potency,[17],inactive
same,Potency,[11],inactive
same,Potency,[18],43.6 µM (active)
same,Potency,[13],inactive
same,Potency,[15],inactive
Cc1oc(-c2ccccc2)nc1CCC(=O)c1ccc(CC2SC(=O)NC2=O)cc1 (stereo not given),Potency,[19],inactive
same,Potency,[2],inactive
same,max response,[16],-22.3%
same,Potency,[3],inactive
same,Potency,[4],inactive
same,Potency,[5],inactive
same,Potency,[6],inactive
same,Potency,[7],inactive
same,Potency,[8],inactive
same,Potency,[9],inactive
same,Potency,[10],inactive
same,Potency,[17],inactive
same,Potency,[11],inactive
same,Potency,[18],inactive
same,Potency,[13],inactive
same,Potency,[14],inactive
same,Potency,[15],inactive
